Consider 88 molecules from PubChem BioAssay AID493244 (The Scripps Research Institute Molecular Screening Center, 2011).

The campaign covered roughly 340,000 compounds. About 390 (0.11%) were called active. Shown is part of a subset that was picked to be rich in actives. Unmarked numbers belong to inactive results.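 The calls were made as follows: active = inhibition above the mean inhibition of all tested compounds plus 3 SD (cut at about 17% in these data); inactive = the rest.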

In this assay the target is Troponin I, cardiac muscle (Homo sapiens) + Troponin T, cardiac muscle (Homo sapiens) + Troponin C, slow skeletal and cardiac muscles (Homo sapiens) (UniProt P19429+P45379+P63316). Description: calcium desensitizers of cardiac thin filaments – biochemical, IANBD-TnC fluorescence, EC70 calcium, primary screen (AID 493244).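 Also: assay run at fixed EC70 calcium of 1.6 mM.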 The note with it: IANBD-labeled cardiac RTF, Ca2+ fluorescence; at 7.15 µM; stronger effect = higher value.
As usually defined, the inhibition is the relative decrease from the control value, in per cent. For `Cc1ccc(S(=O)(=O)N2CC(O)C[C@H]2C(=O)OCC(=O)Nc2ccc(N3CCOCC3)cc2)cc1C` (stereo partly drawn), the inhibition was -9.94%.
For `COc1ccc(S(=O)(=O)NCC2CCCN(C(=O)c3occc3C)C2)cc1` (stereo not drawn) the value was -1.36%.
Regarding `O=C(Nc1ccc2c(c1)CCC2)c1cccc(S(=O)(=O)Nc2ccccc2Cl)c1`, the inhibition was 3.16%.
The value for `CC(C)CC(=O)c1c[nH]c(C(=O)NCc2ccccc2)c1` was -10.5%; that for `O=S(=O)(Nc1ccc2nc(N3CCOCC3)sc2c1)c1ccccc1` was -15.4%.
The value for `COc1ccccc1S(=O)(=O)NCc1ccc(C(=O)N(C)Cc2ccc(F)cc2)cc1` was 4.86%; that for `Cc1ccc(NC(=O)C2CC2)cc1S(=O)(=O)N1CCOCC1` was 5.9%; that for `NC(=O)C1(N2CCCCC2)CCN(C(=O)c2ccc(C#Cc3ccccc3)o2)CC1` was -7.6%.
As to `CCCCn1c(=O)c(C(C)=O)c(O)c2ccccc21`, the inhibition is 18.1% (active).
For `Cc1cc(OCc2ccc(C(=O)Nc3ccc(C(=O)O)cc3)o2)ccc1Cl` the value was 2%; for `O=C1N=C2SCCN2/C1=C\c1c(Cl)cccc1Cl`, -0.73%; for `COc1ccc(CCC(=O)Nc2ccc(Cl)c(S(=O)(=O)N3CCOCC3)c2)cc1OC`, -10.9%.
On to `COc1ccc(C)cc1S(=O)(=O)N(CC(=O)Nc1cccc([N+](=O)[O-])c1)c1ccc(C)cc1`, for which the inhibition is 0.11%.
For `COc1cccc(-n2c(=S)sc3c(=O)n(-c4ccccc4OC)c(SCC4OCCO4)nc32)c1` the value was -13.4%.
For `CSCC[C@H](NC(=O)N1CCn2c1nc1ccccc12)C(=O)NC1CCCCC1` the value was -6.71%; for `COc1ccc(NC(=O)NCc2ccc3c(c2)OCO3)c(OC)c1`, -6.62%; for `CCCCOc1ccc(N(CC(=O)NCC2CCCO2)C(=O)CCC(=O)Nc2cc(C)ccn2)cc1` (stereo not drawn), -5.97%.
For `CC(C(=O)NC1CCCCC1)N1C(=O)c2cccc3cccc1c23` (stereo not drawn) the value was 5.31%; for `CCN(CC)CCNC(=O)c1ccc(NC(=O)c2c(F)cccc2Cl)cc1`, -3.23%; for `O=C(C[n+]1cc(-c2ccc(Cl)c(Cl)c2)n2c1CCC2)c1cccs1`, 0.83%.
`O=C(NCc1ccccc1Cl)C1CCC(CNc2c(N3CCCCC3)c(=O)c2=O)CC1` (stereo not drawn): the inhibition was -11.6%.
For `Cc1cc(C)nc(Nc2n[nH]c(-c3ccccc3N)n2)n1` the value was 2.72%; for `CCOC(=O)c1sc(N(Cc2ccccc2)C(=O)CN2C(=O)CN(C)C2=O)nc1C`, -19.2%.
In the case of `Cc1cc(CNC(=O)C2CCC(=O)N(CCc3ccc(Cl)cc3)C2)no1` (stereo not drawn), the inhibition is 1.17%.
`O=C(CNC(=O)C12CC3CC(CC(C3)C1)C2)OCC(=O)N1CCCCC1`: the inhibition was -10.1%.
The value for `O=C(COC(=O)c1ccccc1SCC(=O)NC1CCCCC1)NC1CCCCC1` was 1.46%; that for `Cc1ccc2c(c1)C1C[N+](C)(CC(=O)c3ccccc3)CCC1N2C(=O)c1ccccc1Cl` (stereo not drawn) was -13.7%.
The value for `O=C(c1ccco1)N1CCN(C(=S)Nc2cc(F)cc(F)c2)CC1` was -7.48%.
For `O=C(NCCC1CCCCN1S(=O)(=O)c1ccc(Cl)cc1)C(=O)NCc1ccco1` (stereo not drawn) the value was -6.03%; for `Cc1csc(/N=C/N(C)C)c1C#N`, 5.98%; for `CCCN(CCC)CCCNC(=O)CNC(=O)c1nn(-c2ccc(OC)cc2)c(=O)c2ccccc12`, 1.59%.
As for `O=C(O[C@@H]1[C@H](Cc2ccccc2)NS(=O)(=O)[C@H]2C[C@@H]3C=C[C@]12O3)c1ccccc1Br`, the inhibition is -4.49%.
The value for `CCN(CC(=O)Nc1c(F)cccc1F)C(=O)c1ccc(-c2ccc(C(C)=O)cc2)o1` was 1.58%; that for `COc1ccc(C2CC(=O)NC(=O)C2)cc1` was -0.2%.
For `CCn1c(SCc2cc(=O)n3ccsc3n2)nc2ccccc21` the value was -0.11%; for `COc1cc(C(=O)Nn2c(O)c(C3=c4ccccc4=NC3=O)sc2=S)ccc1O`, -0.38%.
For `OCCC1CN(Cc2ccc(Oc3ncccn3)cc2)CCN1CCc1ccccc1` (stereo not drawn) the value was -5.37%.
Consider `Cc1ccc(NC(=O)CN(C)C(=O)c2ccc(Br)o2)cc1`, for which the inhibition is -14.7%.
The value for `Cc1ccc(NC(=O)C2CCC(C(C)(C)C)CC2)cc1S(=O)(=O)N1CCOCC1` (stereo not drawn) was -8.96%; that for `CN(c1ccccc1)S(=O)(=O)c1cccc(NC(=O)Cc2ccc(Cl)cc2)c1` was 11.1%.
For `COc1ccccc1C(=O)N1CCNC(=O)C1CC(=O)Nc1ccc(Cl)cc1` (stereo not drawn) the value was 1.41%.
`CCC(C)CN1CCC(CO)(Cc2ccccc2Cl)CC1` (stereo not drawn): the inhibition was 2.96%.
The value for `COc1cccc(CNC(=O)C(=O)NCCC2CCCCN2S(=O)(=O)c2ccc(C)cc2)c1` (stereo not drawn) was 18.4% (active); that for `Cc1ccc(S(=O)(=O)Cn2nnnc2CN2CCN(Cc3ccc4c(c3)OCO4)CC2)cc1` was -16.1%.
With `Cc1ccc(CSc2ccc(S(=O)(=O)N3CCCCC3)cn2)cc1`, the inhibition is -3.54%.
Regarding `CN(C)c1ccc(NC(=O)CN2C3CCCC2CC(NC(=O)c2ccccc2)C3)cc1` (stereo not drawn), the inhibition is 1.88%.
For `N=c1n(Cc2ccc(Cl)cc2)c2ccccc2n1CC(O)c1ccco1` (stereo not drawn) the value was -16.9%; for `O=C(N/N=C/c1ccccc1O)/C(=C/c1ccccc1)CCO`, -2.95%.
For `Cc1c(Cl)c([N+](=O)[O-])nn1CC(=O)NCC1CCCO1` (stereo not drawn) the value was -4.95%; for `COc1cc(OC)cc(C(=O)NCC(=O)OCC(=O)NC(C)CCc2ccccc2)c1` (stereo not drawn), -1.01%.
For `O=C(O)CCCCOn1ccnc1` the value was -6.34%; for `Cc1nc2cc(S(=O)(=O)C(F)(F)F)ccc2s1`, 0.85%.
As for `COc1ccc(C(F)(F)F)cc1N/C=C\c1nnnn1-c1ccc(C)cc1`, the inhibition was -1.14%.
The value for `CCN(CC)S(=O)(=O)c1ccc(N2CCOCC2)c(NC(=O)C2CSC3(C)CCC(=O)N23)c1` (stereo not drawn) was -5.18%.
The value for `O=C(O)c1cccc(S(=O)(=O)Nc2ccc(O)cc2Sc2nc3ccccc3s2)c1` was 20.3% (active).
The value for `COc1ccccc1CCC(=O)NNC(=O)c1ccncc1` was -23.1%; that for `COc1cc(OC)cc(C(=O)NCC(=O)OCc2csc(-c3ccccc3)n2)c1` was 17.6% (active).
For `Cc1ccc(CN2CCNC(=O)C2CC(=O)NCc2csc(C(C)C)n2)cc1` (stereo not drawn), the inhibition was -0.36%.
With `COC(C(=O)Nc1ccc(S(=O)(=O)Nc2ccc(C)c(C)c2)cc1)c1ccccc1` (stereo not drawn), the inhibition was -0.7%.
For `CCc1ccc(N2CC(C(=O)Nc3ccc(S(=O)(=O)Nc4nccs4)cc3)CC2=O)cc1` (stereo not drawn) the value was 10.1%.
`C/C(=N\NC(=O)C(N)=O)c1ccc2c(c1)OCCO2`: the inhibition is 17.1% (active).
The value for `COc1ccc(CNC(=O)CN2C(=O)c3ccccc3S2(=O)=O)cc1` was -0.78%.
For `Cc1cc(C)c2nc(SCC(=O)N(C)C3CCS(=O)(=O)C3)cc(C)c2c1` (stereo not drawn) the value was -11.7%; for `O=C(O)c1ccccc1N=N/C(=N/Nc1cc(S(=O)(=O)O)ccc1O)c1ccccc1`, 5.68%.
The value for `Cc1ccc(NC2=C(Cl)C(=O)OC2OC(=O)c2ccccc2C)cc1` (stereo not drawn) was 5.74%; that for `CCCOc1ccc(N2C(=O)CC(N(CCc3ccc(S(N)(=O)=O)cc3)C(C)=O)C2=O)cc1` (stereo not drawn) was 11.4%; that for `Cc1nc2ccc(NC(=O)c3cccc(S(=O)(=O)N4CCOCC4)c3)cc2s1` was 7.38%.
Turning to `CC(C)(CNC(=O)c1ccc(Cl)c(S(=O)(=O)N2CCc3ccccc3C2)c1)N1CCOCC1`, the inhibition is -11.2%.
For `CCCCN(C(=O)CSCc1ccc(C)cc1)c1c(N)n(Cc2ccccc2)c(=O)[nH]c1=O` the value was -2.92%; for `CCCCC(NC(=O)c1cccc(Br)c1)C(=O)O` (stereo not drawn), -10.9%; for `CCCCOc1ccc(C(=O)NCC(=O)OCC(=O)N2CCN(S(=O)(=O)c3ccc(C)cc3C)CC2)cc1`, -7.59%.
The value for `O=C(COC(=O)c1ccccc1Cl)NC1CCCCCCC1` was 3.26%.
For `O=C(C[C@H]1C(=O)N(c2ccc(F)c(F)c2)C[C@@H]1Cc1ccccc1)Nc1ccccc1` the value was -7.8%; for `COc1cccc2cc(C(=O)NCc3ccc(C)cc3)c(=N)oc12`, 0.64%; for `COC(=O)CN(c1cccc(C(C)=O)c1)S(C)(=O)=O`, -2.17%.
With `O=C(c1cccc(F)c1)N1CCN(c2ccc([N+](=O)[O-])c3cccnc23)CC1`, the inhibition was 12.4%.
The value for `NS(=O)(=O)c1cccc(NC(=O)CC23CC4CC(CC(Br)(C4)C2)C3)c1` was -5.43%.
On to `Cc1ccc(NC(=O)NC2CCCCC2)cc1S(=O)(=O)N1CCOCC1`, for which the inhibition is 21.9% (active).
The value for `CCCC/S(C)=N/S(=O)(=O)c1ccc(C)cc1` (stereo not drawn) was -2.27%; that for `Cc1nnc(NC(=O)CCC(=O)N2CCC(C)CC2)s1` was -6.77%.
For `Cc1oc2cc(Br)c(O)c(Br)c2c1C(=O)c1ccccc1` the value was -3.49%.
The value for `COc1ccc(CSc2nnnn2-c2ccc(O)cc2)cc1F` was -11.7%.
As to `O=C(/C(=N\O)n1cncn1)c1ccc(Br)cc1Br`, the inhibition is -6.03%.
The value for `Cc1ccc2c(cnn2C(=O)CCC(=O)NC2CCCC2)c1` was 6.54%; that for `O=c1oc2ccc(C#CC3(O)CCCCC3)cc2cc1-n1cc(-c2ccsc2)nn1` was 3.02%; that for `Cn1c2c(c(=O)n(C)c1=O)C(c1ccc(O)cc1)Nc1ccccc1O2` (stereo not drawn) was 3.38%.
The value for `Cc1ccc(C(=O)NCCc2nnc(SCC(=O)Nc3cccc(C(=O)O)c3)n2C)cc1` was -8.53%; that for `Cc1cccc(N(C(=O)Cc2cccs2)C(C(=O)NC2CCCC2)c2ccsc2)c1` (stereo not drawn) was 18.7% (active).
